In PubChem BioAssay AID1259422 (The Scripps Research Institute Molecular Screening Center, 2018):
Values joined by “and” are separate entries in the source; they are usually repeats but may differ in a detail not shown here. Identical values can stand only once. Screen size: about 640,000 compounds; about 9,300 (1.5%) were called active. Rule as the data show it: active = inhibition above about 32%; inactive = the rest. For the sample, actives were picked, then their nearest neighbours and some compounds at random.

Assay: TEAD-YAP interaction inhibition, primary screen, TEAD-YAP interaction inhibitor project, luminescence, HEK-TIYL cells (AID 1259422);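 also: 0% = median of test compound wells and 100% = reference inhibitor wells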
Conditions: TEAD-Gal4/YAP UAS-luciferase luminescence, at 9.12 µM, hits give high values

Row | SMILES | inhibition
1 | Cc1ccc(C(c2cc(Cl)c3cccnc3c2O)N2CCN(c3ccccn3)CC2)cc1 (stereo not drawn) | 38% (active)
2 | Cc1cc(C)c(NC(=O)c2c(Cl)nc(C)c(Cl)c2C)c(C)c1 | -2.91% (inactive)
3 | CC(C)n1cnc2c(NC3CCN(Cc4ccccc4)CC3)nc(NC3CCN(Cc4ccccc4)CC3)nc21 | 23.1% (inactive)
4 | COc1cccc(/C=N/N=C2/NC(=O)CS2)c1O | 58.3% (active)
5 | COC(CNc1cc(-c2ccc(F)cc2)nc(-c2ccccn2)n1)OC | 42.7% (active)
6 | CCCc1c(C(=O)N[C@H]2C[C@H]3C(=O)N[C@@H](CSCc4ccccc4)C(=O)N3C2)cnn1-c1ccccc1 | 2.64% (inactive)
7 | COc1ccc(/C=C2\Oc3cc(OC(=O)C4CC4)cc(C)c3C2=O)c(OC)c1OC | -17.3% (inactive)
8 | Nc1ccc(Sc2ccccc2[N+](=O)[O-])cc1 | -0.16% (inactive)
9 | CCOC(=CNc1ccc2nsnc2c1)OCC | -2.05% (inactive)
10 | O=C1CC(=O)Nc2cc(S(=O)(=O)N3CCCc4ccccc43)ccc2N1 | 5.24% (inactive)
11 | Cc1ccc(C)c2nc(SCC(=O)N3CC(=O)Nc4ccccc43)c(C#N)cc12 | -2.34% (inactive)
12 | CN(C)C(=O)c1cc(-c2cn[nH]c2)ccc1NC(=O)OCc1ccccc1 | -2.11% (inactive)
13 | CCCCOc1ccc(NS(=O)(=O)c2cc(F)ccc2OC)cc1 | 1.6% (inactive)
14 | CCc1ccc(OCCOCCNCCN)cc1 | 13% (inactive)
15 | Oc1ccc(O)c(/C=N/Nc2nnc3c(n2)[nH]c2ccccc23)c1 | 49% (active)
16 | COCCNC(=O)/C(C#N)=C/c1ccc(N2CCOCC2)cc1 | -20.6% (inactive)
17 | Cc1c(-n2c(-c3ccco3)nc3ccccc3c2=O)c(=O)n(-c2ccccc2)n1C | -10.7% (inactive)
18 | S=C(S)NCCc1c[nH]c2ccccc12 | 10.8% (inactive)
19 | CCc1ccccc1NC(=O)NCCNc1cc(-n2nc(C)cc2C)nc(C)n1 | -1.06% (inactive)
20 | c1ccc2nc(-c3nc4ccccc4s3)ccc2c1 | 50.1% (active)

Row | SMILES | inhibition
21 | N#Cc1ccc(-c2cccs2)nc1SCc1ccc(Br)cc1 | -20.2% (inactive)
22 | CCOc1ccc(N(C)S(=O)(=O)c2ccc3[nH]cc(C(=O)NCc4cccnc4)c(=O)c3c2)cc1 | 3.1% (inactive)
23 | CC1CC(=O)Nc2ccccc2N1C(=O)Cc1ccc(Cl)cc1 (stereo not drawn) | -16.4% (inactive)
24 | c1ccc(Cn2nnc3c(N4CCCCC4)ncnc32)cc1 | -2.04% (inactive)
25 | O=C(c1cc(-c2ccncc2)nc2ccccc12)N1CCN(c2ccccc2)CC1 | 57% (active)
26 | Cn1ncc2c(NCc3cccnc3)ncnc21 | 3.93% (inactive)
27 | CCN(CC)C(=O)C1CCCN(c2nc(NC3CC3)c3ncn(-c4ccccc4)c3n2)C1 (stereo not drawn) | 9.83% (inactive)
28 | Oc1ccc(/C=N/Nc2ccccc2Cl)c(O)c1O | -1.62% (inactive)
29 | Cc1cc(NC(=O)c2cccs2)ncc1NC(=O)c1ccccc1F | -50.5% (inactive)
30 | CCOC(=O)c1c(NC(=O)c2cc([N+](=O)[O-])ccc2Cl)sc(-c2ccccc2)c1C | 8.37% (inactive)
31 | CC(=O)NC(NC(C)=O)c1cccnc1 | -0.95% (inactive)
32 | Cc1ncc(-c2ccc(F)cc2)c(C2CCCN(CCO)C2)n1 (stereo not drawn) | -9.4% (inactive)
33 | Oc1ccc2ncccc2c1C(Nc1ccccn1)c1ccccc1 (stereo not drawn) | 6.96% (inactive)
34 | COc1cccc(-c2nnc(SCC(=O)Nc3ccccc3)n2-n2cccc2)c1 | 47.3% (active)
35 | COc1ccc(N2CCN(C(CNC(=O)c3cccs3)c3ccc4c(c3)OCO4)CC2)cc1 (stereo not drawn) | -22.3% (inactive)
36 | CCC(=O)N(CCO)Cc1cc2cc(CC)ccc2[nH]c1=O | 10.6% (inactive)
37 | CCOC(=O)C1=C(C)NC2=C(C(=O)CC(c3ccccc3)C2)C1c1ccccn1 (stereo not drawn) | 11.1% (inactive) and 10.6% (inactive)
38 | OC1CCN(c2ccc(Nc3nccc(-c4cc(N5CCOCC5)cc(C(F)(F)F)c4)n3)cc2)CC1 | 31.8% (inactive)
39 | COc1ccc(C)cc1S(=O)(=O)N1CCN(C)CC1 | 13.6% (inactive)
40 | CCCOC(=O)C1=C(C)NC2=C(C(=O)CC(C)(C)C2)C1c1cccs1 (stereo not drawn) | -1.04% (inactive) and 6.64% (inactive)

Row | SMILES | inhibition
41 | COc1ccc(S(=O)(=O)N2CCCc3ccccc32)cc1Cl | 36.9% (active)
42 | C=CCn1c(NCCCN(C)C)cc(=O)n(C)c1=O | 1.12% (inactive)
43 | O=c1c(-c2ccccc2)[n+]([O-])c2ccccc2n1OCc1ccccc1Cl | -9.42% (inactive)
44 | O=C1C(=O)N(Cc2cccnc2)C(c2cccc(Br)c2)/C1=C(/O)c1ccccc1 (stereo not drawn) | -12.1% (inactive)
45 | C=CCn1c(=O)c(C(=O)Nc2cccc(Cl)c2)c(O)c2ccccc21 | 3.7% (inactive)
46 | CCn1cc(C(=O)OCc2c(F)cccc2Cl)c(=O)c2ccc(C)nc21 | -3.49% (inactive)
47 | COc1cccc(-c2cnc3c(Nc4ccc(C(N)=O)cc4)nccn23)c1 | -21.2% (inactive)
48 | Cc1cccc(C(=O)Nc2ccc(C(=O)N/N=C/c3ccc(O)cc3)cc2)c1 | -12.2% (inactive)
49 | COc1ccc(NC(=O)C2Cc3ccccc3CN2S(=O)(=O)c2ccc(C)cc2)cc1 (stereo not drawn) | 12.4% (inactive)
50 | O=C1CCCN1CCCNc1nc(Nc2ccccc2)c2ncn(-c3ccsc3)c2n1 | 8.67% (inactive)
51 | Cc1nc(N2CCC(NCC(F)(F)F)CC2)nc2cc3c(cc12)CCC3 | -15.4% (inactive)
52 | CCC(=O)C1=C(c2ccc(Cl)cc2)N(C(=O)CC)n2cnnc2S1 | 15.1% (inactive)
53 | COCC1=C(C(=O)OC)C(c2ccc(Cl)cc2Cl)n2ncnc2N1 (stereo not drawn) | -3.21% (inactive)
54 | Oc1c(CN2CCN(c3cccc(Cl)c3)CC2)cc(Br)c2cccnc12 | 5.69% (inactive)
55 | Nc1c(C(=O)O)cnn1-c1ccccc1 | 35.4% (active)
56 | O=C(NCc1ccc(F)cc1)c1ccc2nc3[nH]c4ccccc4c3nc2c1 | 4.49% (inactive)
57 | O=C(CCCn1c(=S)[nH]c2ccccc2c1=O)Nc1ccc(F)c(Cl)c1 | -21.7% (inactive)
58 | O=S(=O)(c1ccc(Br)c2ccccc12)N1CCN(Cc2ccccc2)CC1 | 14.9% (inactive)
